About 300 (0.083%) of roughly 360,000 compounds were called active. Rule as the data show it: active = activation above about 40%; inconclusive = between about 15% and that limit; inactive = weaker than that. Shown is part of a subset that was picked to be rich in actives.

Chain of D(2) dopamine receptor (Homo sapiens) (P14416 whole entry, looked up): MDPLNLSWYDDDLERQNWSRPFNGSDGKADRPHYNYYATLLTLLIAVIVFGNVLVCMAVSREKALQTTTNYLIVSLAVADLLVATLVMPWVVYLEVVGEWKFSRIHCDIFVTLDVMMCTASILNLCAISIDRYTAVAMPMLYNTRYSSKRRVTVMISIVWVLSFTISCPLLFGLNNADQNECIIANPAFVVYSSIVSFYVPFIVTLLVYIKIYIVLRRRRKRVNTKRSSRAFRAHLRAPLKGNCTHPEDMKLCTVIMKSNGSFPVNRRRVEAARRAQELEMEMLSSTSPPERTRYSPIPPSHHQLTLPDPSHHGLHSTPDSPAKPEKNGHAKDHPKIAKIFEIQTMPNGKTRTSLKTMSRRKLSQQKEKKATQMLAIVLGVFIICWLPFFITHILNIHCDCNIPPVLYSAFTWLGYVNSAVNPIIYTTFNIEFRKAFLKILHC

In this experiment the target is D(2) dopamine receptor (Homo sapiens) (UniProt P14416). Nature of the experiment: Beta-Arrestin HTS for Positive Allosteric Modulators of the Human D2 Dopamine Receptor: Agonists. Conditions: DiscoveRx PathHunter D2 beta-arrestin, luminescence, 90 min; stronger effect = higher value; 100% = 57 uM dopamine signal. The source says:
There is great interest in identifying small molecule ligands for G-protein coupled receptors (GPCRs) as nearly 50% of all FDA-approved drugs target these important receptor proteins. […] Amongst the dopamine receptors (DARs), the D2 is arguably one of the most validated drug targets in neurology and psychiatry. For instance, all receptor-based antiparkinsonian drugs primarily work via stimulating the D2 DAR, whereas all FDA-approved antipsychotic agents are antagonists of this receptor. The D2 DAR is also therapeutically targeted in other disorders such as restless legs syndrome, tardive dyskinesia, Tourette's syndrome, and hyperprolactinemia.
To this end, a miniaturized qHTS screen was developed to be screened against the Molecular Libraries Small Molecule Repository (MLSMR). This assay seeks to identify agonists against the D2 DAR.
NIH Molecular Libraries Probe Production Network [MLPCN]
NIH Chemical Genomics Center [NCGC]
PI Name: David Sibley, National Institutes of Neurological Disorders and Stroke
DiscoveRx D2 cells were thawed from frozen stock and seeded at 2,100 cells/ 3 uL/well media (DiscoveRx Plating Reagent 2) with MultiDrop Combi dispenser (Thermo Scientific, Logan, UT) onto white tissue culture treated 1536-well Aurora plates (Brooks Automation, Chelmsford, MA) and allowed to attach overnight at 37 deg C, 5% CO2. Next, 23 nL/well of compound solutions in DMSO were added with a pintool transfer (Kalypsis, San Diego, CA). As the positive control, 1 uL/well dopamine (EC100, 57 uM final concentration) diluted in buffer (HBSS + 10 mM HEPES + SMB + 0.1% Tween-20) was dispensed to 1 column of each plate. The rest of the plate was dispensed with buffer only, 1 uL/well as well. The cells were stimulated by compounds or dopamine control for 90 minutes at 37 deg C, 5% CO2, after which 1.5 ul/well of DiscoveRx detection reagent was added with BioRAPTR FRD dispenser. The detection reagent was prepared by mixing of Galacton Star Substrate, Emerald II solution and PathHunter buffer (supplied by the assay kit) together at 1:5:19 proportion accordingly just prior to dispensing. The plates were incubated at ambient temperature for 1 hour and then the luminescent signal was read on ViewLux plate reader (PerkinElmer, Waltham, MA).
Turning to `CC(C)c1ccc(S(=O)(=O)N2CCN(C(=O)CN3C(=O)NC(C)(c4ccccc4)C3=O)CC2)cc1` (stereo not drawn), the activation is 1.77% (inactive).

Turning to `COc1cc([N+](=O)[O-])cc([N+](=O)[O-])c1NC(=O)N1CCOCC1`, the activation is 5.63% (inactive).

In the case of `CCC(C)(C)n1nnnc1CN1CCN(c2nc3ccc(C)cc3cc2C#N)CC1`, the activation is -5.17% (inactive).

Turning to `O=C(CN1CCOCC1)Nc1c2c(nc3c1CCC3)CCC2`, the activation was -3.04% (inactive).

For `CCC(=O)N1c2ccc(S(=O)(=O)NCc3ccco3)cc2CC1C` (stereo not drawn), the activation is 4.56% (inactive).

For the compound `O=C1CCC(C(=O)N2CCCCO2)CN1Cc1cccc(C(F)(F)F)c1` (stereo not drawn), the activation was 1.46% (inactive).

Consider `O=C(CN1CCN(C(=O)c2ccco2)CC1)Nc1ccc(Cl)c(C(F)(F)F)c1`, for which the activation was -0.549% (inactive).

As to `COc1cc(C(=S)N2CCOCC2)cc(OC)c1OC(=O)c1ccc([N+](=O)[O-])cc1[N+](=O)[O-]`, the activation was 48% (active).

Consider `N#CC1=C(N)N(c2ccc(F)cc2)C(=O)C1`, for which the activation was -1.46% (inactive).

With `OCCN1CCN(c2ncnc3c2ncn3[C@H]2CN(Cc3ccco3)C[C@@H](CO)O2)CC1`, the activation is 2.19% (inactive).

For the compound `Cc1cccc2nc(CNc3ccc(F)cc3)cn12`, the activation was -2.67% (inactive).

As to `C[C@H](OC(=O)n1ccnc1)[C@@H]1O[C@@]2(C)CCC[C@@H]1O2`, the activation is -0.3% (inactive).

For `CC(OC(=O)CNS(=O)(=O)/C=C/c1ccccc1)C(=O)Nc1ccc(S(=O)(=O)N2CCCC2)cc1` (stereo not drawn), the activation was 0.137% (inactive).

Take `COc1ccc(OCc2nnc3n2N=C(c2ccccc2)C(CC(=O)O)S3)cc1` (stereo not drawn): the activation was -4.75% (inactive).

As to `CCNC(=O)Nc1ccc(S(=O)(=O)Nc2cnc(C)nc2C)cc1`, the activation was -5.47% (inactive).

With `C[C@H](CO)N1C[C@H](C)[C@@H](CN(C)S(=O)(=O)c2ccc(F)cc2)OCc2cnnn2CCCC1=O`, the activation is -9.17% (inactive).

On to `O=c1ccc(-c2ccc(S(=O)(=O)Nc3ccccc3)o2)n[nH]1`, for which the activation is -1.56% (inactive).

As for `COc1ccc(C(C)(O)c2nc(-c3ccc(C)c(C)c3)cs2)cc1` (stereo not drawn), the activation is 0.66% (inactive).

On to `Brc1cnc2ccccc2c1N1CCCCC1`, for which the activation is -0.246% (inactive).

Turning to `Cc1c(NC(=O)C(C)OC(=O)c2cc3c4ccccc4n(C)c3s2)c(=O)n(-c2ccccc2)n1C` (stereo not drawn), the activation was -5.25% (inactive).

As for `O=c1ccc2cc(S(=O)(=O)N3CCN(c4ccccc4)CC3)ccc2o1`, the activation was -0.365% (inactive).

Turning to `COc1cccc(CNc2nc(NCc3cccs3)nc3ccsc23)c1`, the activation was -1.88% (inactive).

Regarding `CCCCC(=O)N(C)c1c(CC)nc2c(OCc3ccc(S(C)(=O)=O)cc3)cccn12`, the activation is -2.46% (inactive).

With `CCCC(=O)N1c2ccc(-c3csc(N)n3)cc2CC1C` (stereo not drawn), the activation was 2.86% (inactive).

`Oc1ccc(CN2CCN(c3ncccn3)CC2)cc1`: the activation was 57.4% (active).

Take `CCOc1ccc(CN2CCC(n3nccc3NC(=O)C3CC3)CC2)cc1CO`: the activation is 4.34% (inactive).

For `CC(=O)NC(c1ccccc1)c1nc(-c2ccccc2C)cs1` (stereo not drawn), the activation was 73.4% (active).

Turning to `CCOC1=C2CN(S(=O)(=O)c3ccc(C)cc3)[C@H](c3cccs3)C[C@H]2[C@H]2C(=O)N(c3ccccc3)C(=O)[C@H]2C1`, the activation was -3.55% (inactive).

Take `O=C(c1ccco1)N1CCN(C(=S)Nc2cc(F)cc(F)c2)CC1`: the activation is 0.341% (inactive).

Consider `CCn1c(SCC(=O)Nc2cccc(F)c2)nnc1-c1cc2cc(Br)ccc2o1`, for which the activation was 0.906% (inactive).

As to `OC[C@@H]1CN(Cc2cccs2)C[C@H](n2cnc3c(Nc4ccccc4)ncnc32)O1`, the activation is -3.6% (inactive).

As to `Cc1ccc(CN2CCN(/N=C/c3ccco3)CC2)c(C)c1`, the activation was -3.14% (inactive).

Regarding `COC(=O)c1cc(CNC(=O)CC(C)c2ccccc2)ccc1OC` (stereo not drawn), the activation is -6.11% (inactive).

Take `Cc1ccc2cccc(S(=O)(=O)N3CCN(c4ccccc4F)CC3)c2n1`: the activation is 1.48% (inactive).

Take `CCC1C(C#N)=C(SC)NC2=C1C(=O)CC(C)(C)C2` (stereo not drawn): the activation was -0.142% (inactive).

`C/C=C/C(=O)Nc1nnc(C(C)C)s1`: the activation was -0.338% (inactive).

In the case of `CC1(C)C(=O)C2(CCCCC2)C(=O)OC1c1cccs1` (stereo not drawn), the activation was -2.99% (inactive).

As for `CC(C)(C)C(=O)OCc1nc(-c2ccc(O)c(O)c2)cs1`, the activation is 78% (active).

Regarding `OCCN1CCN(CCO)C1=S`, the activation was -3.52% (inactive).

Consider `CCCCCN(C(=O)NC(=O)Nc1cccc(C)c1C)S(C)(=O)=O`, for which the activation was -5.29% (inactive).

Take `c1cnc(N2CCN(c3ccc4ccccc4n3)CC2)nc1`: the activation was -9.01% (inactive).

`CCc1ccc(OCC(=O)OC(C)C(=O)NC2CC2)cc1` (stereo not drawn): the activation was -2.44% (inactive).

With `CN1C(=O)/C(=C/C=C2\SCCN2C)OC1=S`, the activation was -3.31% (inactive).

For the compound `CCC(C(=O)NC1CCCCC1)N(C(=O)c1snc(C(N)=O)c1N)c1ccc(OC)cc1OC` (stereo not drawn), the activation was -1.51% (inactive).

On to `CC(C)c1ccc(N(C(=O)c2ccco2)C(C(=O)NC2CCCC2)c2cccnc2)cc1` (stereo not drawn), for which the activation is 1.27% (inactive).

Take `COc1ccc(CCn2c(NN=C3CCCC3)nc3c2c(=O)[nH]c(=O)n3C)cc1`: the activation was 46% (active).

Consider `CCOc1ccc(NC(=O)CN(C)CC(=O)NC(C)c2ccccc2)cc1OCC` (stereo not drawn), for which the activation was -5.49% (inactive).

For `COc1ccc(N(CC(=O)NC2CCCC2)C(=O)CS(=O)CC(=O)Nc2ccc3c(c2)OCO3)cc1` (stereo not drawn), the activation is -1.02% (inactive).

For `COc1ccc([N+](=O)[O-])cc1NC(=O)c1ccc(N(Cc2ccccc2C)S(C)(=O)=O)cc1`, the activation was 1.42% (inactive).

For `COc1ccccc1CCNC(=O)CN1C(=O)NC2(CCCC2)C1=O`, the activation is -3.81% (inactive).

Turning to `COc1ccc(S(=O)(=O)N(C)C[C@H]2OCc3cnnn3CCCC(=O)N([C@H](C)CO)C[C@H]2C)cc1`, the activation was 4.14% (inactive).

In the case of `O=C1N(c2ccccc2)C(=Nc2ccccc2)SC12CC2`, the activation was -5.55% (inactive).

As to `CC1CCc2c(sc3c2C2=NS(=O)(=O)CCN2C=N3)C1` (stereo not drawn), the activation is -1.75% (inactive).

Turning to `Cn1nc(C(=O)OCC(=O)N(Cc2ccccc2)C(C)(C)C)c2ccccc2c1=O`, the activation was -5.43% (inactive).

As to `CON(C)S(=O)(=O)c1ccc2c(c1)NC(=O)C1CCCN21` (stereo not drawn), the activation is -0.103% (inactive).

Turning to `CC(=O)c1nn(-c2ccccc2)c(=Nc2ccccc2)cc1C`, the activation was -5.64% (inactive).

Consider `CCCCc1nccn1CCn1ccnc1CCCC`, for which the activation was -1.34% (inactive).

For the compound `O=S(=O)(Cc1nnnn1-c1ccccc1)c1ccccc1`, the activation is 0.629% (inactive).

On to `CN(C)c1ccc(CNC2C3CC4CC(C3)CC2C4)cc1` (stereo not drawn), for which the activation was -0.168% (inactive).

For the compound `Cc1cc2c(cc1C)NC1(C[C@H]3CCC(=O)N4CC[C@@H](C1)[C@@H]34)C(=NC(C)(C)CC(C)(C)C)N2` (stereo partly drawn), the activation is 1.8% (inactive).

Take `CCCN(CCc1ccccc1)C1CCc2c(O)cccc2C1` (stereo not drawn): the activation was 56.1% (active).

`COc1ccc(C2=Nc3ccccc3NC(=O)C2N(C(=O)c2cc3ccccc3[nH]2)c2ccccc2)cc1` (stereo not drawn): the activation is 2.65% (inactive).

As to `COc1ccc(NC(=O)C2=NNC(=O)CC2)cc1S(=O)(=O)N1CCCCC1`, the activation was 3.11% (inactive).

`Cc1csc(NC(=O)CSc2nnc(-c3cccnc3)o2)n1`: the activation is -2.74% (inactive).

Take `O=C(CN(C(=O)CNC(=O)c1cccs1)c1cccc(F)c1)NC1CCCCC1`: the activation was -1.63% (inactive).

As for `Cc1cccc(NC(=O)c2ccc(OCC(=O)NCc3ccccc3)cc2)c1C`, the activation was -2.68% (inactive).

Take `COc1ccc(C(=O)O/N=C(\N)c2ccccn2)cc1[N+](=O)[O-]`: the activation was 42.1% (active).

For `O=C(CSc1nnc2n1CCCN2)c1ccccc1`, the activation is 1.27% (inactive).

As to `COc1cccc(OCc2cc(C(=O)N3CCN(C(=O)c4ccco4)CC3)no2)c1`, the activation is 2.91% (inactive).

With `COc1cccc(OC)c1OCCN1CCN(C(=O)c2ccco2)CC1`, the activation was 44.2% (active).

`CCC(C)NC(=O)Cn1nc(C(F)(F)F)c2c1CCC2` (stereo not drawn): the activation is 1.68% (inactive).

Consider `O=C1CSC(=O)N1CCOCCN1C(=O)CSC1=O`, for which the activation was -0.569% (inactive).

Take `O=C1CCCN1C(=O)COc1ccc([N+](=O)[O-])cc1`: the activation is -5.83% (inactive).

As to `Cc1ccc(N=C2NC(=O)c3cccc([N+](=O)[O-])c32)cc1`, the activation was 1.24% (inactive).

Take `COC(C[C@H](O)CC(=O)COCc1ccccc1)OC`: the activation was 0.157% (inactive).

On to `O=[N+]([O-])c1ccc(CN2CC(N3CC=CC3)CS2(=O)=O)cc1` (stereo not drawn), for which the activation was -1.85% (inactive).

On to `COC(=O)C1CC2=C(CC(C)(C)CC2=O)N(c2ccccc2)C1=O` (stereo not drawn), for which the activation is -1.92% (inactive).

For the compound `COc1ccc(-c2cc(C(=O)N3CCN(Cc4ccc5c(c4)OCO5)CC3)on2)cc1OC`, the activation is -0.403% (inactive).

With `C/C(=N\Nc1cccc(C(=O)O)c1)c1ccc2c(c1)Nc1ccccc1S2`, the activation is 41.5% (active).

As to `O=C1C=CN2CCCC2CC1` (stereo not drawn), the activation was -2.65% (inactive).

With `CCCNC(=O)c1cc(C2CCCCN2C(=O)OC)on1` (stereo not drawn), the activation is -5.6% (inactive).

Consider `O=c1ccn([C@@H]2O[C@H](CNS(=O)(=O)c3cc4ccccc4s3)[C@@H](O)[C@H]2O)c(=O)[nH]1`, for which the activation is -2.86% (inactive).

Consider `CCOc1cc(CN2CCCC(CO)(Cc3ccc(F)cc3F)C2)ccc1OC` (stereo not drawn), for which the activation is -5.13% (inactive).

On to `CCCc1cc(=O)[nH]c(SCC(=O)c2c(N)n(CC(C)C)c(=O)n(C)c2=O)n1`, for which the activation was -5.56% (inactive).

Regarding `CCCCN1C(=O)C(=O)N(CC(=O)Nc2cccc(C(C)=O)c2)C1=O`, the activation was -3.6% (inactive).

Turning to `O=C1c2ccccc2C(=O)N1CCC(O)C[N+](=O)[O-]` (stereo not drawn), the activation is -2.92% (inactive).

As for `COCc1[nH][nH]c(=O)c1C=Nc1ccc(F)cc1F`, the activation was -3.8% (inactive).

`O=C(Cn1nc([N+](=O)[O-])nc1Br)NC1CCCCC1`: the activation is 6.2% (inactive).

These data come from PubChem BioAssay AID624465 (National Center for Advancing Translational Sciences (NCATS), 2012).
